The results in this text go back to ChEMBL document CHEMBL3988442, “University of Dundee, Small-Polar-MMV Screening Library” (2021).

Holding throughout (set-up): scale not given: direction of the effect not stated beside the values
For test [1], the target named is Protein translocase subunit SecA (Escherichia coli (strain K12)) (UniProt P10408). In words: Assay to Identify E. coli SecA ATPase Inhibitors. The class given is functional. Particulars: 30 µM.
Test [2] has as its target T1, Ubiquitin-activating enzyme e1, putative (Leishmania donovani (strain BPK282A1)) (UniProt E9BSI1).
T1 sequence (whole entry): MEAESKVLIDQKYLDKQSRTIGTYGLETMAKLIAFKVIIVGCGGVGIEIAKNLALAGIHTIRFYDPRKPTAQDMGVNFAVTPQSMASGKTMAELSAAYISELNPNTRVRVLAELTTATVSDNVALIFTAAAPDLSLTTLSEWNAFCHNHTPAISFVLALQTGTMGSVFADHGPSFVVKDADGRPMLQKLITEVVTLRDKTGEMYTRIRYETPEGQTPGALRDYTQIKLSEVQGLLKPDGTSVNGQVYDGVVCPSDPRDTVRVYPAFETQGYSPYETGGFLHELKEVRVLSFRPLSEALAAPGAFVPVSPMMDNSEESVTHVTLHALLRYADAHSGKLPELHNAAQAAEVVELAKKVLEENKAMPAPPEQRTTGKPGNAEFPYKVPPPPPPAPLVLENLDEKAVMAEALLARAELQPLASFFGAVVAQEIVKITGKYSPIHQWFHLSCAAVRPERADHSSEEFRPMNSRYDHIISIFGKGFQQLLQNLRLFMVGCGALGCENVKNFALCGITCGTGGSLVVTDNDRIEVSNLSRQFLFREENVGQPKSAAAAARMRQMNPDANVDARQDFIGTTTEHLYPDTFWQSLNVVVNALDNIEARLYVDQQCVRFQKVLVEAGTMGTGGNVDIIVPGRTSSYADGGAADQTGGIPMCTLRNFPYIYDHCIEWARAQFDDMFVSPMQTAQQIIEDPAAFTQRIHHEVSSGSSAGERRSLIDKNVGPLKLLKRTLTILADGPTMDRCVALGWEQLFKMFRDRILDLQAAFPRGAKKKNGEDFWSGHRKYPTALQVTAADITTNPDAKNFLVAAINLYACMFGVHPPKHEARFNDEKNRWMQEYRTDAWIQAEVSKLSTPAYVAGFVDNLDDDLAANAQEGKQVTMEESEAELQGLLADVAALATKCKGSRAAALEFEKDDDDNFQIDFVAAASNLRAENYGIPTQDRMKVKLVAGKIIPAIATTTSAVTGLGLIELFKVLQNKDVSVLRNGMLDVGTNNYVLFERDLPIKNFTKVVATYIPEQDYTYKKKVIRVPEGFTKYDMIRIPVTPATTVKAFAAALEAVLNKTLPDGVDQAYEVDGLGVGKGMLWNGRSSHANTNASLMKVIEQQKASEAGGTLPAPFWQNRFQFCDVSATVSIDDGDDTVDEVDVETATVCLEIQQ
The experiment in a line: Leishmania donovani Ubiquitin Activating Enzyme (LdE1). It is filed as functional. The following applies: 30 µM.

Test [3] addresses AMP-activated protein kinase, AMPK (Homo sapiens) (UniProt P54646+O43741+P54619+Q9UGJ0+Q9Y478+Q13131+Q9UGI9). In words: AMP-dependent Kinase enzyme assay. An in vitro enzyme assay that detects ADP turnover that is directly proportional to AMPK activity. This uses naive AMPK that is activated during the assay with MK-8722. It is filed as functional. Particulars: 30 µM.
In test [4] the target is Sialic acid-binding Ig-like lectin 9 (Homo sapiens) (UniProt Q9Y336). The experiment in a line: Hs-Siglec9 ALPHAscreen SOP 20170721. The following applies: 10 µM. In general terms: Bead proximity is the source of the signal in Alpha formats.
A further test has as its system Trypanosoma cruzi. In words: Trypanosoma cruzi phosphomannomutase and mannose-1-phosphate guanylyltransferase assay. It is filed as functional. Particulars: 10 µM.
Test [5] concerns the target T2, Arginase-2, mitochondrial (Homo sapiens) (UniProt P78540).
T2 sequence (whole entry): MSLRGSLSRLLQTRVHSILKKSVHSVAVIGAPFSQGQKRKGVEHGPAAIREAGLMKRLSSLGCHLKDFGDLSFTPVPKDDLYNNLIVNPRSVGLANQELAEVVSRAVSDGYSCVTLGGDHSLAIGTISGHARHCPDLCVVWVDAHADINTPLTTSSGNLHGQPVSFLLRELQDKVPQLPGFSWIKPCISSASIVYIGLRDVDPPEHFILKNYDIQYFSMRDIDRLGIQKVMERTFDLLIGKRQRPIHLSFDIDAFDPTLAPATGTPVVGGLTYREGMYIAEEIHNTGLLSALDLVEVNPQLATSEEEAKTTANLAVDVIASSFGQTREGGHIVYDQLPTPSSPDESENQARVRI
In words: in vitro enzyme assay to detect the production of urea directly proportional to the activity of Arginase II. Also: in the data most compounds retested in dose-response had high values. It is filed as functional. The following applies: 33.3 µM.

Test [6] addresses T3, Proteasome subunit beta (Trypanosoma cruzi) (UniProt O96673).
T3 sequence (whole entry): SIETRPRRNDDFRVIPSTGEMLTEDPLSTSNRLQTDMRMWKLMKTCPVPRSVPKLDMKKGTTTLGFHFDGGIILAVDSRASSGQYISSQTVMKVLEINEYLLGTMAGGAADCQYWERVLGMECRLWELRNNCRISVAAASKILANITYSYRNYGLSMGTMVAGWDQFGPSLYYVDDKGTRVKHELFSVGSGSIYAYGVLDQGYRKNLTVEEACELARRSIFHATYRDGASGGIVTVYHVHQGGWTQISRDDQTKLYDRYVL
In words: Trypanosoma cruzi proteasome chymotrypsin-like activity (TcProtChymo) assay. Also: in the data most compounds retested in dose-response had high values. The following applies: 9.37 µM. It is filed as functional.

The species entered for another test is Homo sapiens. The experiment in a line: To identify inhibition of the IFN signalling (Jak-Stat) pathway via expression of an eGFP reporter gene under the control of an IFN-stimulated response element (ISRE) containing MxA promoter. Particulars: 30 µM. It is filed as functional.
Test [7] has as its target T4, Tyrosyl-tRNA synthetase, putative (Trypanosoma cruzi (strain CL Brener)) (UniProt Q4DSP6).
T4 sequence (whole entry): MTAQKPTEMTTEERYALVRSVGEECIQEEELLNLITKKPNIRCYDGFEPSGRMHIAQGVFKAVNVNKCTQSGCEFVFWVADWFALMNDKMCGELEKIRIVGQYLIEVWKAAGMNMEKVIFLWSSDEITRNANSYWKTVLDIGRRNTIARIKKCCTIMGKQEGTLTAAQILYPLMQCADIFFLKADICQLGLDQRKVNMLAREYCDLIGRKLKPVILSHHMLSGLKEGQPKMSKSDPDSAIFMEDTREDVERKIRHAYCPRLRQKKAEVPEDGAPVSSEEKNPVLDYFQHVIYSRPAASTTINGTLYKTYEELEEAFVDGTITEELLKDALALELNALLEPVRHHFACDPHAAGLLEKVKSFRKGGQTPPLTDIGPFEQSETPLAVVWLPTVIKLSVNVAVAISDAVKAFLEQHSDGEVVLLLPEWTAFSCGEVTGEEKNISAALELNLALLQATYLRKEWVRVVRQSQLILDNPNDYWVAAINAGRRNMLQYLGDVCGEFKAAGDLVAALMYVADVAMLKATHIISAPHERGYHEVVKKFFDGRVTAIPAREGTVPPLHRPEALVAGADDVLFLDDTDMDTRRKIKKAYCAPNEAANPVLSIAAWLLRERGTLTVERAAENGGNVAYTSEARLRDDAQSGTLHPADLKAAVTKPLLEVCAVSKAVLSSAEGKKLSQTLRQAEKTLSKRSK
The experiment in a line: Trypanosoma cruzi tyrosyl tRNA synthetase (TcYRS) _High Tyrosine SOP. Also: in the data most compounds retested in dose-response had high values. The following applies: 30 µM. It is filed as functional.

The target in test [8] is T4, Tyrosyl-tRNA synthetase, putative (Trypanosoma cruzi (strain CL Brener)). In words: Trypanosoma cruzi tyrosyl tRNA synthetase (TcYRS) SOP. It is filed as functional. Particulars: 30 µM.
The target in test [9] is Chromo domain-containing protein 1 (Saccharomyces cerevisiae (strain ATCC 204508 / S288c) (Baker's yeast)) (UniProt P32657). The experiment in a line: ScCHD-1 Enzyme Inhibition Assay. Also: in the data most compounds retested in dose-response had high values. It is filed as functional. Particulars: 30 µM.

Molecules are shown by their SMILES. For some assays here: Potency and affinity values are given separately.

Chain of Sialic acid-binding Ig-like lectin 9 (Homo sapiens) (Q9Y336 whole entry): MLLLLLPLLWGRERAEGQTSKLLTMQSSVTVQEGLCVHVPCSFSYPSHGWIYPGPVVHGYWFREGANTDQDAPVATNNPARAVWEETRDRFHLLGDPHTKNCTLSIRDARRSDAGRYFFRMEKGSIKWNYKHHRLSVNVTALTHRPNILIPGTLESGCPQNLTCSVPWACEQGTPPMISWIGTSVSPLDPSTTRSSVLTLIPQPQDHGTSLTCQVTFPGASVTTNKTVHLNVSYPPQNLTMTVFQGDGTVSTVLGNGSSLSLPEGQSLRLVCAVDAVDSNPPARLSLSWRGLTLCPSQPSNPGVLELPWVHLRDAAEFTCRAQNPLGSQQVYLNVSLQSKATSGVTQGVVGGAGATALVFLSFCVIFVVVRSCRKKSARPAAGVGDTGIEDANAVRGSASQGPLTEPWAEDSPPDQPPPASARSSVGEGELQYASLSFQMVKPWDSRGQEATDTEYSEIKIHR
Chain of Chromo domain-containing protein 1 (Saccharomyces cerevisiae (strain ATCC 204508 / S288c) (Baker's yeast)) (P32657 whole entry, the tested form may be a part): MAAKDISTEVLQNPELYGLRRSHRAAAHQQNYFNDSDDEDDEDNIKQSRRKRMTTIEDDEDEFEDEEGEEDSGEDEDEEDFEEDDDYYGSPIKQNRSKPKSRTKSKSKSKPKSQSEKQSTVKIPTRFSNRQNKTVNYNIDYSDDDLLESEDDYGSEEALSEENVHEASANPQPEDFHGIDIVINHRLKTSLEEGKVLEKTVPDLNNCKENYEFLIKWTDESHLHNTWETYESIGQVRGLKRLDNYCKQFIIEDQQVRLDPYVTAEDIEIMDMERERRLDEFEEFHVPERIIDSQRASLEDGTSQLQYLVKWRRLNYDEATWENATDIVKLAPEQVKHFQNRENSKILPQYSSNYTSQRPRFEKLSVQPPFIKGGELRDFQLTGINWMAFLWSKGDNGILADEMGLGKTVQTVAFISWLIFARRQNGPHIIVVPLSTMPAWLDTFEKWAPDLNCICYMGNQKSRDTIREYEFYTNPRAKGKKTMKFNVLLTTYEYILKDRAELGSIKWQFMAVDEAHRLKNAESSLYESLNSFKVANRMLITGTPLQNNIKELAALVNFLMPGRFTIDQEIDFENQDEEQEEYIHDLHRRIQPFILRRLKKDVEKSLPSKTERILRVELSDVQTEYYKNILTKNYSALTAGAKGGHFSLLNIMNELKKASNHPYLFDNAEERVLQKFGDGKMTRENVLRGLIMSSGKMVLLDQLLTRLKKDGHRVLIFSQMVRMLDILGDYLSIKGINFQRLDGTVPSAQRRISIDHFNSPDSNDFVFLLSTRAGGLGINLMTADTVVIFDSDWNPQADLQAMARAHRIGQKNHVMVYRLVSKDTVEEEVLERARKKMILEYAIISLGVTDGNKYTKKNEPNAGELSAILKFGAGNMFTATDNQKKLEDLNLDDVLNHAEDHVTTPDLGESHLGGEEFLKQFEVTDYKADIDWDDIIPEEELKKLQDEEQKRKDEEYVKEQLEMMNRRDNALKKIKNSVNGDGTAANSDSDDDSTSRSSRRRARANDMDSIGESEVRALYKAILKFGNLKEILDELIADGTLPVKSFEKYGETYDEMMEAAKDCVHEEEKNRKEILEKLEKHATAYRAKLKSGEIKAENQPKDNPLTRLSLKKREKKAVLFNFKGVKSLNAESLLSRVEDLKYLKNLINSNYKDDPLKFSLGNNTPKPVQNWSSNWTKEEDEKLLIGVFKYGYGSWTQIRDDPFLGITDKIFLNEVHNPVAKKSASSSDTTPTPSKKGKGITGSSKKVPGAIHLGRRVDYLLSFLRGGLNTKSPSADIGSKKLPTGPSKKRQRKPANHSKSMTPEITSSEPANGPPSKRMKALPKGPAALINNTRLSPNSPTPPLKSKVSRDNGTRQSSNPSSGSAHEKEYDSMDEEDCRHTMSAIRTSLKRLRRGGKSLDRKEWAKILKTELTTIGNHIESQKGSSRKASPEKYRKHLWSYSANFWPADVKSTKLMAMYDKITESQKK
Chain of Protein translocase subunit SecA (Escherichia coli (strain K12)) (P10408 whole entry): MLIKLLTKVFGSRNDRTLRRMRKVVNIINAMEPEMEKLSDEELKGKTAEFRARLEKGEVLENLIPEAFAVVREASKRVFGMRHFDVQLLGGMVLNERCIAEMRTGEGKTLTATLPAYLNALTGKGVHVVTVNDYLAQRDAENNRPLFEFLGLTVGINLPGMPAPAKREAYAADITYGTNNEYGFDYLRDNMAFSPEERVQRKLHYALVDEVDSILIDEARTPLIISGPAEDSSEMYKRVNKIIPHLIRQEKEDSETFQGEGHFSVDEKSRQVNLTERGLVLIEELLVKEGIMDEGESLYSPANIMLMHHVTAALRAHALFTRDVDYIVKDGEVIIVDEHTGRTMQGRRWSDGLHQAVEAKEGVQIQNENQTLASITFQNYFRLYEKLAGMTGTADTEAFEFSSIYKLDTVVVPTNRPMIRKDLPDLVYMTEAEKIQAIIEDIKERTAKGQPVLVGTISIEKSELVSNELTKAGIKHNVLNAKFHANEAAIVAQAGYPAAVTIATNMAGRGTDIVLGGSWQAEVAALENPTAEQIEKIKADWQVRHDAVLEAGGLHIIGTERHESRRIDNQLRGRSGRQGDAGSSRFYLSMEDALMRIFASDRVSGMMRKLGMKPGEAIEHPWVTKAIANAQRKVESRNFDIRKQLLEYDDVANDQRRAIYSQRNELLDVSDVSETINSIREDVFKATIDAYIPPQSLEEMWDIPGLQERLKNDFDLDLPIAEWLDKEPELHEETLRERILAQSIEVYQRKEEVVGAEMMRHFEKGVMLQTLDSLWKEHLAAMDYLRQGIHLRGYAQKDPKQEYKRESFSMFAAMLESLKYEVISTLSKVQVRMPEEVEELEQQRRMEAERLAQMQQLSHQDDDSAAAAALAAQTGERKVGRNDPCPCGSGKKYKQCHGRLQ

Turning to `CCS(=O)(=O)N1CCc2c(cccc2NC(=O)NCCOC)C1`, the Percent Effect is -5.83% in test [1]; 5.26% in [2]; 6.05% in test [3]; 2.98% in test [4]; -0.0974% with Trypanosoma cruzi; -2.37% in test [5]. Moreover, the Percent Effect in [6] is 7.77%; in the test filed under Homo sapiens, 8.27%; in [7] it was 4.25%; in test [8] it was 13%; in test [9] it was -5.11%.
On to `CC(O)CNC(=O)NCc1ccc(N2CCNC(=O)C2)cc1` (stereo not given), for which the Percent Effect was -3.56% in [1]; 20.8% in test [2]; -9.88% in test [3]; 10.6% in test [4]; 2.06% in the test on Trypanosoma cruzi; -0.712% in test [5]. For the same molecule, the Percent Effect was 4.73% in [6]; -4.97% in the test listed under Homo sapiens; 11.7% in test [7]; 21.9% in test [8]; -11.2% in [9].
As for `Cc1cccc(C2(CNC(=O)CCN3C(=O)CCC3=O)CCCC2)c1`, the Percent Effect is -5.2% in test [1]; 10.1% in test [2]; 1.38% in [3]; 0.402% in [4]; 5.95% in the test with Trypanosoma cruzi; -4.56% in test [5]. Besides, the Percent Effect in test [6] is 3.36%; in the test listed under Homo sapiens, 8.93%; in test [7], 9.36%; in [8], 13.9%; in test [9], -5.07%.
With `COc1cccc(CCC2CCCN(C(=O)C3=NN(C)C(=O)CC3)C2)c1` (stereo not given), the Percent Effect in test [1] is -0.975%; in [2], -10.8%; in test [3] it was -2.43%; in [4], -1.4%; with Trypanosoma cruzi, -3.28%; in [5], 0.952%. For the same molecule, the Percent Effect is 3.79% in test [6]; 6.9% in the test filed under Homo sapiens; 3.7% in test [7]; 4.88% in test [8]; -1.44% in test [9].
In the case of `Cc1cccc(OCCC(=O)N2CCCN(CC(N)=O)CC2)c1C`, the Percent Effect in [1] is -3.47%; in [2], 17.7%; in [3], -7.09%; in test [4], 14.1%; in the test on Trypanosoma cruzi, 1.6%; in test [5] it was -3.42%. The Percent Effect in test [6] was 4.34%; in the test listed under Homo sapiens, -12.7%; in test [7], 1.48%; in test [8], 16.5%; in test [9], -5.52%.
Take `COc1ccc(CNC(=O)NC2CCC(O)CC2)c(C(F)(F)F)c1` (stereo not given): the Percent Effect in test [1] is -1.24%; in test [2], -9.72%; in test [3] it was -2.59%; in [4], -9.45%; in the test on Trypanosoma cruzi it was -4.57%; in [5], 1.32%. Moreover, the Percent Effect in [6] is 14%; in the test listed under Homo sapiens, -1.15%; in test [7] it was 3.16%; in [8], 2.56%; in test [9] it was -2.64%.
Regarding `CN(Cc1ccc(F)cc1)C(=O)CN1CCCC(Cn2cncn2)C1` (stereo not given), the Percent Effect in test [1] was -2.63%; in [2], 2.53%; in test [3], 1.84%; in test [4], 7.47%; in the test on Trypanosoma cruzi, 3.49%; in [5], 1.52%. Besides, the Percent Effect in test [6] is -6.8%; in the test filed under Homo sapiens, -5.05%; in [7] it was 7.39%; in test [8], 3.8%; in test [9], -2.65%.
Regarding `COc1ccccc1OCCN1CCC(N2CCNC2=O)CC1`, the Percent Effect was -6.27% in test [1]; 5.41% in [2]; 1.68% in [3]; 3.47% in test [4]; -5.66% in the test with Trypanosoma cruzi; 3.51% in [5]. In addition, the Percent Effect in test [6] was 12%; in the test listed under Homo sapiens it was 18.9%; in test [7] it was -3.96%; in test [8], -13.4%; in [9], 0.174%.
For `Nc1nc(C2CCN(C(=O)c3cncs3)CC2)cs1`, the Percent Effect in test [1] was -7.01%; in [2], 12.2%; in test [3], 9.81%; in [4], 5.35%; in the test with Trypanosoma cruzi, 1.38%; in test [5], 0.232%. Further, the Percent Effect in test [6] is 3.59%; in the test listed under Homo sapiens it was -3.51%; in test [7], 3.23%; in test [8], 11.7%; in [9], -8.22%.
Turning to `CN(Cc1ccon1)C(=O)C1CC(=O)N(Cc2ccncc2)C1` (stereo not given), the Percent Effect is -6.1% in test [1]; 5.41% in [2]; -1.61% in test [3]; 13.8% in [4]; -0.684% in the test with Trypanosoma cruzi; 0.248% in test [5]. Besides, the Percent Effect in [6] was 2.66%; in the test filed under Homo sapiens, 14.7%; in test [7], 5.38%; in test [8], 8.64%; in [9], -4.6%.
